Consider 34 compounds from the supplement of paper PMC11172423.

This test has as its system Falciformispora senegalensis CBS197.79. Put plainly: growth relative to untreated control; higher = less inhibition, active = 20 or less. The essentials: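 For each test, a hyphal fragment suspension of M. mycetomatis MM55 or F. senegalensis CBS197.79 was prepared in colourless RPMI 1640 with L-glutamine and MOPS at 68–72% transmission at 660 nm. Exposure to compound at 100 or 25 µM ran for 7 days at 37 °C in 96-well plates, followed by viability reading with MTS (2 h, 490 nm) or resazurin (600 nm). Growth corresponds to metabolic activity relative to the untreated growth control after correction of both with a blank of medium and dye.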

A number with no mark means an inactive call.

`CN1CCN(C(=O)O[C@H]2c3nccnc3C(=O)N2c2ccc(Cl)cn2)CC1`: the growth by setting is: (25 µM) 106%; (100 µM) 102%.

For the compound `CC(c1ccc(C(F)(F)F)nc1)S(C)(=O)=NC#N` (stereo not drawn), the growth by setting is: (25 µM) 91.2%; (100 µM) 90.7%.

Take `NCCc1cn(S(=O)(=O)c2c(Cl)nc3sccn23)c2ccccc12`: the growth reads like this: (25 µM) 13.2% (active); (100 µM) 11.5% (active).

On to `N#Cc1nn(-c2c(Cl)cc(C(F)(F)F)cc2Cl)c(NCc2ccccn2)c1SC(F)F`, for which the growth (25 µM) is 85.6% and the growth (100 µM) is 101%.

Turning to `CN(c1cc(NC(=O)c2ccc(F)cc2)ccn1)C1CCN(Cc2cccc(F)c2)CC1`, the growth (25 µM) is 66% and the growth (100 µM) is 30.2%.

For the compound `CCOP(=S)(OCC)Oc1nc(Cl)c(Cl)cc1Cl`, the growth was 92.9% (25 µM) and 69% (100 µM).

In the case of `O=C(NC(=O)c1c(F)cccc1F)Nc1ccc(Cl)cc1`, the growth was 92.8% (25 µM) and 84.5% (100 µM).

For `C=C(C)[C@H]1Cc2c(ccc3c2O[C@@H]2COc4cc(OC)c(OC)cc4[C@@H]2C3=O)O1`, the growth was 90.6% (25 µM) and 102% (100 µM).

Regarding `CCc1nn(C)c(C(=O)NCc2ccc(Oc3ccc(C)cc3)cc2)c1Cl`, the growth (25 µM) was 98.1% and the growth (100 µM) was 79.9%.

With `CC(C)(C)Nc1cc2c(cn1)nc(Nc1cc(Cl)cc(C(F)(F)F)c1)n2C1CCNC1` (stereo not drawn), the growth (25 µM) was 15.1% (active) and the growth (100 µM) is 14.1% (active).

Consider `COc1cc(/C=N/c2c(SC(F)(F)F)c(C#N)nn2-c2c(Cl)cc(C(F)(F)F)cc2Cl)ccc1O`, for which the growth by setting is: (25 µM) 84.8%; (100 µM) 90.9%.

Consider `CNC(=O)Oc1ccccc1OC(C)C`, for which the growth was 92.8% (25 µM) and 97.7% (100 µM).

For `CC1(C)C(C=C(Cl)Cl)C1C(=O)OC(C#N)c1ccc(F)c(Oc2ccccc2)c1` (stereo not drawn), the growth is, setting by setting: (25 µM) 94%; (100 µM) 73.5%.

For the compound `CN(C)CCn1c(Nc2cc(Cl)cc(C(F)(F)F)c2)nc2cnc(NC3CCCC3)cc21`, the growth runs as follows: (25 µM) 94.1%; (100 µM) 105%.

With `CN/C(=N\[N+](=O)[O-])NCc1cnc(Cl)s1`, the growth (25 µM) was 90.6% and the growth (100 µM) was 85.7%.

Take `CC(COc1ccc(Oc2ccccc2)cc1)Oc1ccccn1` (stereo not drawn): the growth (25 µM) was 88.9% and the growth (100 µM) is 75.6%.

With `CCN(CC)c1nc(C)cc(OP(=S)(OC)OC)n1`, the growth is, setting by setting: (25 µM) 96%; (100 µM) 95.6%.

Regarding `COc1ccc(Cc2nccc3cc(OC)c(OC)cc23)cc1OC`, the growth runs as follows: (25 µM) 110%; (100 µM) 104%.

Consider `CC1(C)C(/C=C(\Cl)c2ccc(Cl)cc2)C1C(=O)OC(C#N)c1ccc(F)c(Oc2ccccc2)c1` (stereo not drawn), for which the growth reads like this: (25 µM) 74.8%; (100 µM) 93.3%.

Take `O=C(NC(=O)c1c(F)cccc1F)Nc1ccc(Cl)c(Oc2ncc(C(F)(F)F)cc2Cl)c1`: the growth was 93% (25 µM) and 84% (100 µM).

As for `C[C@@H]1O[C@@H](O[C@@H]2C=C3CC[C@@H]4[C@H](CC[C@]5(C)[C@@H](c6ccc(=O)oc6)CC[C@]45O)[C@@]3(C)CC2)[C@H](O)[C@H](O)[C@H]1O`, the growth runs as follows: (25 µM) 99.3%; (100 µM) 104%.

As for `Cc1sc2c(c1C)C(c1ccc(Cl)cc1)=N[C@@H](CC(=O)OC(C)(C)C)c1nnc(C)n1-2`, the growth is, setting by setting: (25 µM) 101%; (100 µM) 97.4%.

Turning to `O=C(NC(=O)c1ccccc1Cl)Nc1ccc(OC(F)(F)F)cc1`, the growth is 84.1% (25 µM) and 76.1% (100 µM).

For the compound `O=[N+]([O-])/C=C1\NCCCS1`, the growth is 86.4% (25 µM) and 93.8% (100 µM).

With `ClC1=C(Cl)[C@@]2(Cl)[C@H]3C[C@@H](Cl)[C@H](Cl)[C@H]3[C@@]1(Cl)C2(Cl)Cl`, the growth reads like this: (25 µM) 64.8%; (100 µM) 78.3%.

Regarding `CC(C)=CC1C(C(=O)OCN2C(=O)C3=C(CCCC3)C2=O)C1(C)C` (stereo not drawn), the growth is 93.7% (25 µM) and 100% (100 µM).

Take `CNC(=O)c1cc(Cl)cc(C)c1NC(=O)c1cc(Br)nn1-c1ncccc1Cl`: the growth (25 µM) is 93.3% and the growth (100 µM) is 94.4%.

`C[C@@H]1C[C@@H]([C@H](O)CC2CC(=O)NC(=O)C2)C(=O)[C@@H](C)C1`: the growth was 101% (25 µM) and 101% (100 µM).

With `Cc1nc(N(C)C)nc(OC(=O)N(C)C)c1C`, the growth (25 µM) is 86.3% and the growth (100 µM) is 87.9%.

Regarding `CC1(C)C(C=C(Cl)Cl)C1C(=O)OCc1cccc(Oc2ccccc2)c1` (stereo not drawn), the growth was 70.4% (25 µM) and 98.3% (100 µM).

Regarding `Cc1c(COC(=O)[C@@H]2[C@H](C=C(Cl)C(F)(F)F)C2(C)C)cccc1-c1ccccc1`, the growth (25 µM) is 87.1% and the growth (100 µM) is 95.2%.

As for `CC[C@@H]1CCC[C@H](O[C@H]2CC[C@H](N(C)C)[C@@H](C)O2)[C@@H](C)C(=O)C2=C[C@@H]3[C@@H](C=C(C)[C@@H]4C[C@@H](O[C@@H]5O[C@@H](C)[C@H](OC)[C@@H](OC)[C@H]5OC)C[C@@H]34)[C@@H]2CC(=O)O1.CC[C@@H]1CCC[C@H](O[C@H]2CC[C@H](N(C)C)[C@@H](C)O2)[C@@H](C)C(=O)C2=C[C@@H]3[C@@H](C=C[C@@H]4C[C@@H](O[C@@H]5O[C@@H](C)[C@H](OC)[C@@H](OC)[C@H]5OC)C[C@@H]34)[C@@H]2CC(=O)O1`, the growth runs as follows: (25 µM) 78.1%; (100 µM) 93.3%.

In the case of `Cc1cc(C2=NOC(c3cc(Cl)cc(Cl)c3)(C(F)(F)F)C2)ccc1C(=O)NCC(=O)NCC(F)(F)F` (stereo not drawn), the growth was 92.4% (25 µM) and 103% (100 µM).

Turning to `CC[C@@H](C(=O)[C@@H](C)[C@@H](O)[C@H](C)[C@@H]1O[C@@H]([C@@H](CC)C(=O)O)CC[C@@H]1C)[C@H]1O[C@]2(C=C[C@@H](O)[C@]3(CC[C@@](C)([C@H]4CC[C@](O)(CC)[C@H](C)O4)O3)O2)[C@H](C)C[C@@H]1C`, the growth is 102% (25 µM) and 102% (100 µM).
